Experimental data taken from PubChem BioAssay (NCATS).
Results filed as inconclusive are left out. Activity calls are given as the source filed them. Calls come from the whole dose curve; as a rule, active = well fitted curve in the direction sought with a large enough effect; inconclusive = small, poorly fitted or top-dose-only effect, or another doubt; inactive = no such curve, though single readings can be large; an effect the other way counts as inactive or inconclusive.

Tests used:
[1] = target: Arylsulfatase A (Homo sapiens) (UniProt P15289); test: qHTS screen for enhancers of Arylsulfatase A (ASA1): LOPAC Validation Assay (AID 720538); settings: ASA enzyme activity, LOPAC qHTS enhancer assay; series mostly up to 57.5 µM
Method in brief: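 Read-out: fluorescence at Ex=525/Em=598 nm after 1N NaOH final stop. Patient fibroblasts carrying ASA-I179S had 48h compound exposure, then 14h room-temperature pNCS hydrolysis (0.5mM final) in lysis buffer. Signal increase = enhanced activity.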

[2] = qHTS for compounds that reverse cellular toxicity of Amyloid beta (A-beta) peptide in yeast: LOPAC Validation Assay (AID 720559); settings: yeast expressing A-beta; series mostly up to 46.1 µM
Method in brief: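 OD600 growth readout after 48 hr at 30 C; A-beta-toxic yeast plus pinned compounds in medium. Normalization: DMSO = negative, equimolar FeCl3 + clioquinol = positive.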

[3] = qHTS for Activators of Parkin Expression: LOPAC Validation Assay (NLuc Reporter) (AID 720572); settings: Parkin promoter NanoLuc reporter cells, luminescence, percent of positive control, DMSO as zero; series mostly up to 46.1 µM
Method in brief: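 NLuc signal, read 10 min after reagent and following a prior FLuc read, is normalized to DMSO (0) and positive controls (100%). Cells: neuronal Parkin-promoter coincidence reporter line; compounds tested 7-point, 24 h, 37 C, 5% CO2.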

[4] = qHTS for Activators of Parkin Expression: LOPAC Validation Assay (FLuc Reporter) (AID 720573); settings: Cell line, PRKN promoter firefly luciferase reporter, vehicle wells = 0, positive control = 100%; series mostly up to 46.1 µM
Method in brief: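 FLuc luminescence read-out from a neuronal line expressing a Parkin-promoter-driven coincidence reporter. Cells treated 24 h at 37 C, 5% CO2 with compounds at 7 concentrations; signal increase normalized to DMSO and positive control.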

[5] = target: T1, Hexokinase-4 (Homo sapiens) + Glucokinase regulatory protein (Homo sapiens) (UniProt P35557+Q14397); test: qHTS assay for inhibitors of recombinant human GCK-GKRP interaction: Diaphorase-coupled assay (AID 743205); settings: G6PDH/diaphorase resorufin fluorescence; series mostly up to 57.5 µM
Method in brief: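 Resorufin fluorescence (525/590 nm), read each minute over 30 min, reports GCK activity coupled via G6PDH and diaphorase. Reaction: 10 nM GST-GCK, 10 nM FLAG-GKRP, 5 mM glucose, 0.4 mM ATP, 0.15 mM NADP+, 0.1 mM resazurin.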

[6] = target: T1, Hexokinase-4 (Homo sapiens) + Glucokinase regulatory protein (Homo sapiens); test: qHTS assay for inhibitors of recombinant human GCK-GKRP interaction: ADP-Glo assay (AID 743206); settings: ADP-Glo luminescence, 60 min, 0% = vehicle-only wells with enzyme present; series mostly up to 76.9 µM
Method in brief: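 Pin-transferred compounds meet a 15 nM GST-GCK/15 nM FLAG-GKRP/2 uM S6P mix (dispense concentrations). ATP is then added to 0.4 mM final with 5 mM glucose, and the reaction runs 60 min at room temperature. ADP is quantified luminescently.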

Measured: outcome

T1 sequence (P35557 whole entry, looked up): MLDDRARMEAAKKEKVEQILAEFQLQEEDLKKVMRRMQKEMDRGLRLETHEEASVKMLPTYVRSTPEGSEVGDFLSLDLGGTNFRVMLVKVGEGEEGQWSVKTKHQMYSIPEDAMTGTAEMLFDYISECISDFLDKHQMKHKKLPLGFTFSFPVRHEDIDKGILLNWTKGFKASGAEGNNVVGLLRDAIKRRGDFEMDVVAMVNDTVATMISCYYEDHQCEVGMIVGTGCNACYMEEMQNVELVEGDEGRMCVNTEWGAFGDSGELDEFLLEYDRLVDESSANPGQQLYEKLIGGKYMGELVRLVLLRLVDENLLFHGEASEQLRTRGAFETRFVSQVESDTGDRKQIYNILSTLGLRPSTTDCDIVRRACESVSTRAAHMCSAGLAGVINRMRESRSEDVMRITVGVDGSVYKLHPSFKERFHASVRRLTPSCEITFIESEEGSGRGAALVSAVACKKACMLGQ
T1 sequence (Q14397 whole entry, looked up): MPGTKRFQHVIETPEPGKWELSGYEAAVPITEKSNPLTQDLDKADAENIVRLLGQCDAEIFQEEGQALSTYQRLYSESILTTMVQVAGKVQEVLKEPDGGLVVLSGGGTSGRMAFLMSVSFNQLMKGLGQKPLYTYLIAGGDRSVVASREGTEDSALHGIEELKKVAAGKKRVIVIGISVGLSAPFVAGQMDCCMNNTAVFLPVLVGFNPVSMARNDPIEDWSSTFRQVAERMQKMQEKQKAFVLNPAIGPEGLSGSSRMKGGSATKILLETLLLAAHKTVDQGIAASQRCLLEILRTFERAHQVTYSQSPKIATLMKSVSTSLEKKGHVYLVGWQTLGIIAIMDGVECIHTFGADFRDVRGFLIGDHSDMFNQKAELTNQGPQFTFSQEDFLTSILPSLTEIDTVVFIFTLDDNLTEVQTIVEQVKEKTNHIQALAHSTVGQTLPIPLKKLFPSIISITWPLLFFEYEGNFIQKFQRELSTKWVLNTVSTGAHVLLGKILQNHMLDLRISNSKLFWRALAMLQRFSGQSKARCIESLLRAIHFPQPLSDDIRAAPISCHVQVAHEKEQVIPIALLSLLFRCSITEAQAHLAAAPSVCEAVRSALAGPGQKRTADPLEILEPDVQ
Arylsulfatase A (Homo sapiens), sequence (P15289 whole entry, looked up): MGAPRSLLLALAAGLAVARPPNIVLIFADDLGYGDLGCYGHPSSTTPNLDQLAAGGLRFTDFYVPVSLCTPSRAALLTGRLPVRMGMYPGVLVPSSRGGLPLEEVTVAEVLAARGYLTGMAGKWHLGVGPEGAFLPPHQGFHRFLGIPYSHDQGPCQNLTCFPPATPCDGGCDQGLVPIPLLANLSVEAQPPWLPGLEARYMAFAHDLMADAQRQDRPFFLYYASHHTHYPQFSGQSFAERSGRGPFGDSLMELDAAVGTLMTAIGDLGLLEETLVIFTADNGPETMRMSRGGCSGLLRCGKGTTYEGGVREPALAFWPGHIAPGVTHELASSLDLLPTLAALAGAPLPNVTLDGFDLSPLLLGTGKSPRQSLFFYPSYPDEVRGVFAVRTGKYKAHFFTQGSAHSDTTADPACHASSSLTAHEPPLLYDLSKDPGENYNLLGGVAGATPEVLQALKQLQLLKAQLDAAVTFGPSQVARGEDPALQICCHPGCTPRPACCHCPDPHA

COC(=O)[C@@H](N)CCCN=C(N)N[N+](=O)[O-]
inactive: all assays above

CN1C2CCC1CC(OC(=O)c1cc(Cl)cc(Cl)c1)C2 (configuration not stated)
inactive: all assays above
